# Measured values taken from PubChem BioAssay (NCI).
# Several values for one entry are separate records, joined by “and”; a condition that tells them apart may be missing. Equal entries are not always repeated. About 83,000 compounds went through this panel and 20% of them were active in at least one assay; those are over-represented in the sample as a whole.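 Results are percent growth after 48 hours of single-concentration exposure. 100 means growth as in untreated cells, lower positive values show inhibition; negative values down to -100 show cell death.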 Activity calls are given as the source filed them. How the source made its calls: active means growth percent below 10; inactive means the rest.
# Key:
# Assay in all cases: NCI-60 one-dose screen, 48 h (100 = growth as untreated, 0 = no growth, -100 = all killed)
# Conditions in all cases: 10 µM unless noted
# [1] = tested on: SK-MEL-2 melanoma
# [2] = tested on: EKVX NSCLC
# [3] = tested on: SN12C renal
# [4] = tested on: UO-31 renal
# [5] = tested on: TK-10 renal
# [6] = tested on: ACHN renal
# [7] = tested on: CAKI-1 renal
# [8] = tested on: A498 renal
# [9] = tested on: CCRF-CEM leukemia
# [10] = tested on: SR leukemia
# [11] = tested on: RPMI-8226 leukemia
# [12] = tested on: OVCAR-8 ovarian
# [13] = tested on: OVCAR-4 ovarian
# [14] = tested on: SK-OV-3 ovarian
# [15] = tested on: IGROV1 ovarian
# [16] = tested on: OVCAR-3 ovarian
# [17] = tested on: HS 578T breast
# [18] = tested on: NCI/ADR-RES ovarian
# [19] = tested on: MOLT-4 leukemia
# [20] = tested on: OVCAR-5 ovarian
Compound,growth [1],growth [2],growth [3],growth [4],growth [5],growth [6],growth [7],growth [8],growth [9],growth [10],growth [11],growth [12],growth [13],growth [14],growth [15],growth [16],growth [17],growth [18],growth [19],growth [20]
CCOC(=O)C(C(=O)OCC)C(c1ccccc1)N1CCN(c2ccccc2)CC1 (configuration not stated),105% (inactive) and 100% (inactive),107% (inactive) and 103% (inactive),98.2% (inactive) and 110% (inactive),73.8% (inactive) and 78.9% (inactive),98.1% (inactive) and 113% (inactive),105% (inactive),112% (inactive) and 98.1% (inactive),139% (inactive) and 107% (inactive),95.9% (inactive),97.9% (inactive) and 101% (inactive),102% (inactive) and 103% (inactive),101% (inactive) and 90.3% (inactive),102% (inactive) and 113% (inactive),115% (inactive) and 108% (inactive),107% (inactive),123% (inactive) and 120% (inactive),103% (inactive) and 104% (inactive),107% (inactive),,
Cc1cc(O)c(C(C)C)cc1S(=O)(=O)O (tested in a mixture with another compound),99.6% (inactive) and 54% (inactive) and 112% (inactive),93.2% (inactive) and 29.5% (inactive),92.4% (inactive) and 22.6% (inactive) and 102% (inactive),90.7% (inactive) and -18.5% (active) and 77.4% (inactive),87.8% (inactive) and 33.8% (inactive) and 132% (inactive),91.8% (inactive) and 10.8% (inactive) and 92.4% (inactive),,103% (inactive) and -18.3% (active) and 112% (inactive),94.5% (inactive) and 16.4% (inactive),109% (inactive) and -17.3% (active) and 92.1% (inactive),88.4% (inactive) and -13.4% (active) and 99.5% (inactive),97.7% (inactive) and 13.6% (inactive) and 97.5% (inactive),89.5% (inactive) and 100% (inactive),105% (inactive) and 5.41% (active) and 118% (inactive),102% (inactive) and -2.34% (active) and 93.9% (inactive),109% (inactive) and -20.4% (active) and 107% (inactive),95.3% (inactive) and -15.9% (active) and 103% (inactive),95.3% (inactive) and 2.8% (active) and 111% (inactive),118% (inactive) and 9.88% (active) and 107% (inactive),80.8% (inactive) and 28.3% (inactive) and 101% (inactive)
N/C(=N\N=C\c1ccc2c(c1)OCO2)N/N=C\c1ccc2c(c1)OCO2,103% (inactive) and 136% (inactive),113% (inactive),107% (inactive) and 89% (inactive),99.5% (inactive) and 77.3% (inactive),140% (inactive) and 153% (inactive),111% (inactive) and 97.7% (inactive),99% (inactive) and 103% (inactive),121% (inactive) and 85.9% (inactive),50.6% (inactive) and 45.3% (inactive),-8.73% (active),98.5% (inactive) and 67.3% (inactive),102% (inactive) and 95% (inactive),,118% (inactive) and 111% (inactive),112% (inactive) and 96.8% (inactive),126% (inactive) and 101% (inactive),115% (inactive) and 92.5% (inactive),101% (inactive) and 82.6% (inactive),,
CCN(CC)CCCC(C)Nc1cnc(C(=O)Nc2cc(F)cc3cccnc23)cn1 (configuration not stated),96.7% (inactive) and 50% (inactive),73.3% (inactive) and 19.2% (inactive),54.5% (inactive) and 1.53% (active),29.1% (inactive) and -91.5% (active),63.7% (inactive) and -48.8% (active),36.6% (inactive) and -2.97% (active),,63% (inactive),19.7% (inactive) and 3.49% (active),2.84% (active) and 21.7% (inactive),75.1% (inactive) and 2.28% (active),60.5% (inactive) and -43.9% (active),12.2% (inactive) and -83.5% (active),98.3% (inactive) and 25.8% (inactive),41.7% (inactive) and -21.9% (active),5.41% (active) and -79.1% (active),69.3% (inactive) and 13.7% (inactive),66.8% (inactive) and 11.6% (inactive),22% (inactive) and 10.4% (inactive),77.1% (inactive) and -24.2% (active)
CCC(C)C1(C2CCCC2)NC(=O)NC1=O (configuration not stated),94.2% (inactive) and 129% (inactive),108% (inactive) and 100% (inactive),100% (inactive) and 96% (inactive),86.3% (inactive) and 96.6% (inactive),92.4% (inactive) and 118% (inactive),111% (inactive) and 108% (inactive),112% (inactive) and 94% (inactive),108% (inactive) and 81.8% (inactive),92.8% (inactive) and 107% (inactive),92% (inactive),93.9% (inactive) and 106% (inactive),,102% (inactive),99.7% (inactive) and 109% (inactive),,106% (inactive) and 115% (inactive),107% (inactive) and 103% (inactive),109% (inactive) and 104% (inactive),,111% (inactive) and 105% (inactive)
CN1CCN(C2CCN(C(=O)Nc3cc(Oc4ccc(NC(=O)C5(C(=O)Nc6ccc(F)cc6)CC5)c(F)c4)ccn3)CC2)CC1,81.3% (inactive),3.24% (active) and 99.4% (inactive),-55.1% (active) and 50.6% (inactive),-61.7% (active) and 92.4% (inactive),-47.9% (active) and 98.4% (inactive),-3.96% (active) and 53.5% (inactive),,-68.6% (active) and 92.8% (inactive),0.274% (active) and 101% (inactive),-22.9% (active) and 58.4% (inactive),-38.9% (active) and 105% (inactive),-55% (active) and 91.6% (inactive),-5.41% (active) and 83.2% (inactive),-51.1% (active) and 74.6% (inactive),-58.6% (active) and 55.3% (inactive),2.87% (active) and 108% (inactive),56.7% (inactive),13.3% (inactive) and 99.5% (inactive),-10.9% (active) and 86.6% (inactive),-10.9% (active) and 94.3% (inactive)
O=[N+]([O-])c1ccc2nc3c4ccccc4c4ccccc4c3nc2c1,97.6% (inactive),81.8% (inactive),81.9% (inactive),75.3% (inactive),67.8% (inactive),57.3% (inactive),77.9% (inactive),-39.8% (active),63.1% (inactive),56.6% (inactive),59.4% (inactive),,8.96% (active),100% (inactive),58.8% (inactive),72.9% (inactive),79.9% (inactive),58.9% (inactive),,91.7% (inactive)
CC(O)Cn1cnc2c1c(=O)n(C)c(=O)n2C (configuration not stated),98.7% (inactive),100% (inactive),98.4% (inactive),88.7% (inactive),135% (inactive),98% (inactive),99.4% (inactive),110% (inactive),,,,97.6% (inactive),96.5% (inactive),103% (inactive),90.6% (inactive),108% (inactive),,112% (inactive),98.3% (inactive),125% (inactive)
Cc1nn(-c2ccccc2)nc1C(=O)Nc1ccccc1C(=O)NCC1CC1,117% (inactive) and 103% (inactive),79.4% (inactive),89.2% (inactive) and 45.2% (inactive),95.5% (inactive) and 57.1% (inactive),83.5% (inactive),91.8% (inactive) and 19.9% (inactive),,107% (inactive) and 92.8% (inactive),86.8% (inactive),54.5% (inactive),92.9% (inactive) and 92% (inactive),95.8% (inactive) and 30.7% (inactive),106% (inactive) and 40.5% (inactive),99% (inactive) and 91% (inactive),108% (inactive) and 33.7% (inactive),133% (inactive) and 54.2% (inactive),127% (inactive) and 24.2% (inactive),89.6% (inactive) and 41.4% (inactive),103% (inactive) and 75.6% (inactive),99.6% (inactive) and 86.8% (inactive)
